# Bioassay records: PubChem BioAssay, National Center for Advancing Translational Sciences (NCATS)
# Sampled rows, rich in hits. Any-hit rate of the full collection: about 3.3%.
# NPSR antagonist – neuropeptide S receptor (human) antagonism, cAMP; Potency, µM (series often up to 38.3 µM), inactives show top-dose activity change, negative = inhibition, most hits filed as inhibitors; Q6W5P4; actives 1% (n = 220,000); CHO-NPSR cells, cAMP TR-FRET, antagonist mode; note: nearly all actives have a fitted effect of over 50% in size
# Target sequence (Q6W5P4 whole entry, looked up): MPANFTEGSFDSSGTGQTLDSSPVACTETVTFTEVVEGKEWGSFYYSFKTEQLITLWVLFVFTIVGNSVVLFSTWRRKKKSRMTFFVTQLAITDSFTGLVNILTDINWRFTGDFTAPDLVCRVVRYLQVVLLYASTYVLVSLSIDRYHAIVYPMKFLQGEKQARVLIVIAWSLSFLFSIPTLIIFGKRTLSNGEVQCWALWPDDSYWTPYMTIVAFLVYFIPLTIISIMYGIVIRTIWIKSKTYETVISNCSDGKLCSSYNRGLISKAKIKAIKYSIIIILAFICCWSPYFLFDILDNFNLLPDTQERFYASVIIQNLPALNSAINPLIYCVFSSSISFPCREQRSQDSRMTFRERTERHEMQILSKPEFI
# Tau ThT inhib – inhibitors of human tau fibril formation, thioflavin T binding; Potency, µM (titrated, usually from 57.4 µM), for the others: top-dose activity, negative = inhibition, hits mostly inhibitors; recombinant tau K18 P301L, heparin-induced fibrillization, ThT fluorescence; AID 1460; P10636; actives 2.1% (n = 270,000); note: nearly all actives have a fitted effect of over 55% in size
# Target sequence (P10636 561-689 P618L limits assumed): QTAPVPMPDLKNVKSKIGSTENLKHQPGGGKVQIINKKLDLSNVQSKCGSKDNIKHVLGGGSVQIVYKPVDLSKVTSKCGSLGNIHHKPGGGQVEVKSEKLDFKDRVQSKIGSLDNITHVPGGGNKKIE
#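 Fibril formation assay: tau K18 P301L at 15 uM with trace Alexa 594 label, heparin inducer 20 uM, pH 7 sodium acetate buffer, 37 C for 6 hr; endpoint ThT signal.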
# KinaseGlo FLuc – blocks Kinase-Glo luciferase, a counter-screen artifact. actives 0.28% (n = 200,000). Q27757. Potency, µM (top dose mostly 38.3 µM), for inactives: at the highest dose activity change, negative = inhibition, actives largely listed as inhibitors. Kinase-Glo luciferase, ATP luminescence, 8 min; note: nearly all actives have a fitted effect of over 60% in size
#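 Substrate mix (final 50 mM imidazole pH 7.2, 50 mM KCl, 7 mM MgCl2, 10 uM ATP, 0.01% Tween 20, 0.05% BSA) plus pin-tool compound, then Kinase-Glo detection mix; 8 min ambient, luminescence read.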
# Tau fibril FP – tau fibrillization inhibition (FP); P10636; K18 P301L tau heparin fibrillization, Alexa594 FP, 6 h; Potency, µM (series often up to 57.7 µM), without a hit: top-dose activity, negative = inhibition, usual class: inhibitors; actives 0.39% (n = 280,000); AID 1468; note: nearly all actives have a fitted effect of over 55% in size
#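 Compound effects on tau fibrillization are measured by Alexa 594 fluorescence polarization (ex 555, em 632 nm). K18 P301L tau is used at 15 uM with 0.24 uM labeled tracer, and 20 uM heparin induces aggregation over 6 hr at 37 C.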
# Tau fluor counter – counter-screen for tau fibril formation inhibitors; tau K18 P301L Alexa594 fluorescence, heparin fibrillization; Potency, µM (titrated, usually from 57.7 µM), for the others: top-dose activity change, negative = decrease; actives 0.93% (n = 280,000); AID 1463; note: nearly all actives have a fitted effect of over 55% in size
#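 Human tau K18 P301L (15 uM unlabeled, 0.24 uM Alexa 594-labeled) in 100 mM sodium acetate pH 7 with 20 uM heparin, 6 hr at 37 C. ThT 30 uM added, 1 hr ambient; Alexa 594 FP and total fluorescence read at 555/632 nm.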
# An asterisk follows results filed as active; ? = inconclusive; . = no result shown; ! = repeats disagree; [ ] = another dose, or the depositor's remark. Calls come from the whole dose curve; as a rule, active = well fitted curve in the direction sought with a large enough effect; inconclusive = small, poorly fitted or top-dose-only effect, or another doubt; inactive = no such curve, though single readings can be large; an effect the other way counts as inactive or inconclusive. % is set by controls: 0 for no effect and ±100 for the full control effect; potency is the fitted concentration of half-maximal effect.
SMILES,NPSR antagonist,Tau ThT inhib,KinaseGlo FLuc,Tau fibril FP,Tau fluor counter
O=C(Nc1ccc(F)c(Cl)c1)c1cc(S(=O)(=O)N2CCCc3ccccc32)ccc1F,.,-3.7%,.,?,?
CCOc1ccc(-c2nc(SCC(=O)NC3CCCC3)c(-c3ccccc3)[nH]2)cc1OC,.,?,.,?,12.6µM*[quencher]
COc1ccc(-c2cc3ncc(C(=O)c4cc([N+](=O)[O-])ccc4O)cn3n2)cc1,.,7.08µM*,.,7.9%,-16.4%
CCN(C(=O)c1cn(CC)c(=O)c2cc(OC)c(OC)cc12)c1ccccc1F,.,-2.8%,.,3.0%,-2.9%
CN(C)c1ccc(N=Nc2ccccc2C(=O)OCC(=O)N(C)c2ccccc2)cc1,4.2%,1.58µM*,-5.2%,?,4.3%
O=C1c2cccc3c([N+](=O)[O-])c(O)cc(c23)C(=O)N1Nc1ccccc1,-35.2%,5.01µM*,-0.9%,4.3%,-27.6%
Cc1cc(N=Nc2ccccc2C(=O)O)c(C)c(C)c1O,?,0.891µM*,.,1.1%,?
O=[N+]([O-])c1ccc(COc2cccc(CNc3ccc(F)cc3)c2)cc1,-18.2%[46.1 µM],?,4.5%,11.8%,?
CCc1ccc(OC(C)C(=O)Nc2c(C(=O)c3ccccc3)oc3ccccc23)cc1 (stereo not drawn),.,-0.4%,.,?,-19.1%
C=CCS/C(N)=N\N=C\c1cc(Br)cc([N+](=O)[O-])c1O,28.7%,12.6µM*,.,6.8%,?
O=[N+]([O-])c1ccc(Nc2ccc(Cl)cc2)nc1,-0.9%,-6.5%,-2.8%,-2.7%,-6.4%
CCSc1nc2sc3c(c2c(=O)[nH]1)CCCC3,2.6%[46.1 µM],-10.0%,0.6%,-10.9%,-0.7%
Cc1ccc2c(c1)N(C(=O)N1CCC(C(=O)NC3CCCCCC3)CC1)CCO2,.,-9.6%,.,5.7%,?
CC1=NN(c2ccccc2)C(=O)/C1=C/c1cn(C)c2ccccc12,31.0%,2.82µM*,.,7.9%,?
Cc1ccc(-n2nc(-c3ccc(N)cc3)cc2N)cc1,-4.9%,?,3.9%,16.6%,-19.8%
O=C(Nc1ccc2c(c1)OCO2)Nc1ccc2c(c1)OCO2,5.8%,-16.7%,-4.4%,7.4%,-11.6%
O=S(=O)(Nc1nc2ccccc2nc1Nc1ccc2c(c1)OCCO2)c1cccs1,-18.0%[46.1 µM],12.6µM*,-1.2%,14.7%,?
COc1cc(O)cc(/C=C/c2ccccc2)c1,.,-7.9%,-3.4%,?,?
C=C1c2cc(C)ccc2NC(=O)N1c1ccccc1,2.5%,-7.0%,1.2%,-4.8%,-8.2%
O=C1/C(=C/c2ccncc2)SC(=S)N1Nc1ccccc1,6.2%[7.67 µM],17.8µM*,.,?,?
O=c1cc(-c2ccccc2)oc2c(O)c(O)ccc12,.,?,-4.2%,-9.4%,?
CC(C)Nc1ccc(Nc2ccnc3cc4ccccc4cc23)cc1,?,5.01µM*,.,-2.9%,17.8µM*[quencher]
CCOc1ccc(CCNC(=O)c2cc(=O)[nH]c3ccc(S(=O)(=O)N4CCCCC4C)cc23)cc1OCC (stereo not drawn),.,4.9%,.,?,?
CC(C)=CCc1c(O)cc2occ(-c3ccc4c(c3)OCO4)c(=O)c2c1O,.,-16.4%,-6.0%,8.91µM*,?
CCOc1cc(C2C(C#N)=C(N)SC(N)=C2C#N)ccc1OCCN1CCOCC1,-11.9%[46.1 µM],25.1µM*,0.8%,?,-29.4%
Nc1c(O)ccc2c1C(=O)c1ccccc1C2=O,10µM*,14.1µM*,-10.2%,?,?
O=C1CS/C(=N/N=C2CCCC2)N1,1.7%,-5.7%,14.0%,-0.7%,-4.9%
O=C(COc1ccccc1)N/N=C/c1ccc([N+](=O)[O-])o1,-14.3%,?,0.7%,-2.9%,-17.3%
Cc1ccc2c(c1)c(N=Nc1cccc(C(=O)O)c1)c(O)n2C,-39.2%,14.1µM*,.,2.2%,-6.6%
